Source: PubChem (National Center for Advancing Translational Sciences (NCATS))
Shown are actives, neighbours in structure and some others; about 12% of the full set was active somewhere.
Sfp inh = blocks B. subtilis Sfp PPTase activity; Biochemical Sfp PPTase activity, qHTS; Potency, µM, for inactives: largest response in the series, negative = inhibition, hits mostly inhibitors; hit rate 3.5% among 310,000; AID 1490;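 note: the enzyme is Sfp with the accession as filed and its product quenches rhodamine fluorescence; 0% = enzyme reaction without inhibitor and -100% = no enzyme wells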
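Buffer: 50 mM Hepes-Na pH 7.6, 10 mM MgCl2, 0.01% Nonidet P-40, 0.01% BSA. Enzyme 15 nM, pre-exposed to compound 15 min; substrates then added and fluorescence change tracked over 30 min.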
HP1b binding inh = inhibitors of HP1-beta chromodomain binding to methylated histone tails | hit rate 0.56% among 390,000 | Potency, µM (series often up to 114 µM), for the others: top-dose activity change, negative = inhibition, actives largely listed as inhibitors | AlphaScreen HP1-beta / biotin-H3K9me3 peptide binding | P83916 | AID 540317; note: nearly all actives have a fitted effect of over 70% in size
Target sequence (P83916 whole entry, looked up): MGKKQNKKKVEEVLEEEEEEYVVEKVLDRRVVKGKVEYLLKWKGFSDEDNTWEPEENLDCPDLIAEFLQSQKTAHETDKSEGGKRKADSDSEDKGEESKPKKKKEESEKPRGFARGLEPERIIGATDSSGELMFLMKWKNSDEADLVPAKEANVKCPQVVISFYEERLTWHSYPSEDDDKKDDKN
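AlphaScreen: HP1-beta (50 nM) preformed 30 min with biotin-H3(1-18)K9me3 peptide (50 nM) in PBS pH 7.4, 0.01% Tween-20. Compound added for 30 min at RT, then streptavidin donor/nickel chelate acceptor beads (10 ug/mL) for 30 min.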
L3MBTL1 block = inhibitors of human L3MBTL1; Q9Y468; AlphaScreen L3MBTL1–H3K9me1 peptide binding; Potency, µM (series often up to 57.1 µM), for inactives: at the top dose activity, negative = inhibition, usual class: inhibitors; hit rate 0.66% among 230,000; AID 485360; note: % is set by controls: 0 for no effect and ±100 for the full control effect; nearly all actives have a fitted effect of over 60% in size
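Displacement of a biotinylated histone H3(1-15) peptide monomethylated at Lys9 (75 nM) from L3MBTL1 (50 nM) was measured by AlphaScreen after a 30 min room-temperature compound incubation; cefsulodin titration served as intraplate control.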
JMJD2A Tudor = inhibitors of human JMJD2A Tudor domain; hit rate 4.4% among 390,000; AID 504339; AlphaScreen JMJD2A-Tudor / H3K4me3 peptide binding; Potency, µM (series often up to 114 µM), for the others: at the highest dose activity change, negative = inhibition, usual class: inhibitors; O75164; note: % is set by controls: 0 for no effect and ±100 for the full control effect; nearly all actives have a fitted effect of over 50% in size
BAZ2B inh = blocks human BAZ2B | Potency, µM (series often up to 114 µM), for inactives: at the top dose activity change, negative = inhibition, actives largely listed as inhibitors | Q9UIF8 | AlphaScreen BAZ2B-H3K14Ac peptide displacement | hit rate 4.4% among 360,000; note: % is set by controls: 0 for no effect and ±100 for the full control effect; nearly all actives have a fitted effect of over 60% in size
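BAZ2B (50 nM) with biotin-H3(5-23)K14Ac peptide (50 nM) in PBS pH 7.4, 0.01% Tween-20, preformed 30 min, then compound 30 min at room temperature; top concentration 110uM. AlphaScreen streptavidin donor/nickel chelate acceptor beads (10 ug/mL final), 20 min dark, signal read.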
G9a block = inhibitors of human histone lysine methyltransferase G9a | Q96KQ7 | G9a H3K9 monomethylation, AlphaScreen, 2 h | Potency, µM (doses to about 102 µM), without a hit: at the top dose activity, negative = inhibition, usual class: inhibitors | hit rate 8.8% among 350,000; note: % is set by controls: 0 for no effect and ±100 for the full control effect; nearly all actives have a fitted effect of over 75% in size
Target sequence (Q96KQ7 913-1193 limits assumed): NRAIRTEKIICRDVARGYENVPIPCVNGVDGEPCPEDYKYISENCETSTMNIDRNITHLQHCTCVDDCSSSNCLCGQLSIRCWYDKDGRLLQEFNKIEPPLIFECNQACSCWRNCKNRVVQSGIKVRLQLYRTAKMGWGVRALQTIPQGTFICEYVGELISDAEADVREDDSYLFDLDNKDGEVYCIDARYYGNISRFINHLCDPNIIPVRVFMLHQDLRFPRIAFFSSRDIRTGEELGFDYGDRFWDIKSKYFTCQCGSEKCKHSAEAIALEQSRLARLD
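G9a (20 nM) was preincubated 15 min with compound, then reacted 2 h at room temperature with 500 nM biotin-H3K9 peptide and 20 µM SAM. Monomethyl-H3K9 detected by AlphaScreen using anti-H3K9me1 antibody.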
* = called active by the depositor; ? = inconclusive; . = no result shown; [ ] = another dose, or the depositor's remark. Calls come from the whole dose curve; as a rule, active = well fitted curve in the direction sought with a large enough effect; inconclusive = small, poorly fitted or top-dose-only effect, or another doubt; inactive = no such curve, though single readings can be large; an effect the other way counts as inactive or inconclusive. Potency is the fitted concentration of half-maximal effect.

SMILES	Sfp inh	HP1b binding inh	L3MBTL1 block	JMJD2A Tudor	BAZ2B inh	G9a block
O=C(O)CN1CCCC1=Nc1ccccc1	12%	38%	.	-15%	89µM*	?
CCOC(=O)c1cc(-c2ccc(OC)cc2)n[nH]1	5%	36%	52%	-7%	1%	.
c1ccc(CNc2ncnc3nc(N4CCOCC4)[nH]c23)cc1	.	33%	.	-13%	.	.
CCSc1ccccc1C(=O)Nc1cc(OC)c(OC)c(OC)c1	16µM*	10%	3%	-33%	-13%	3.5µM*
COc1ccc(S(=O)(=O)N2CCN(Cc3c[nH]c4ccccc34)CC2)cc1	8%	3%	-1%	-33%	-37%	-17%
N#C/C(=C\N1CCN(Cc2ccc3c(c2)OCO3)CC1)c1nc2ccccc2s1	-5%	-9%	-23%	?	-5%	40µM*
CCC(C)Nc1nc(N)c([N+](=O)[O-])c(Nc2cc(OC)ccc2OC)n1 (configuration not stated)	-12%	?	-23%	40µM*	18µM*	?
O=C(c1ccc2ncsc2c1)N1CCCCC1	-22%	44%	.	-11%	3%	-3%
COC(=O)c1cccc(-n2c(CCC(=O)O)ccc2-c2ccc(OC)cc2)c1	.	12%	.	-20%	?	18µM*
CC(=O)Nc1ccc2c(c1)C(=O)c1ccccc1C2=O	-9%	8%	-5%	-15%	-28%	-33%[59 µM]
Nc1n[nH]c(N)c1N=Nc1ccc(Cl)cc1	9%	-33%	-15%	35µM*	45µM*	-15%[59 µM]
Cc1ccccc1-n1c(C)n[nH]c1=S	79µM*	-4%	-3%	20µM*	9%[57.1 µM]	22µM*
COc1ccc(C)cc1-n1c(=O)c2ccccc2c2ccccc2c1=O	10%	28%	-16%	-7%	?	18µM*
O=C(C(c1ccccc1)c1ccccc1)N1CCN(Cc2ccncc2)CC1	?	?	-1%	?	?	?
COc1ccc(-c2nc3n(n2)C(c2ccc(OC)c(OC)c2)C(C(=O)Nc2cccnc2)=C(C)N3)cc1 (configuration not stated)	.	42%	.	-18%	4%	2%[59 µM]
CC(C)(C)[Si](C)(C)c1c2c(nc3ccc(OCc4ccccc4)cc13)-c1cccc(=O)n1C2	56µM*	.	.	.	.	.
Cn1c(=O)c2sccc2n2c(CCCC(=O)Nc3ccc(Oc4ccccc4)cc3)nnc12	.	4%	.	-28%	?	-4%[59 µM]
COCc1cc(C)nc2sc(C(=O)N3CCCCC3)c(N)c12	79µM*	57%	.	-15%	5%	-9%[59 µM]
COc1ccc(-c2nc(S(=O)(=O)c3ccccc3)c(N3CCC(C)CC3)o2)cc1	.	15%	.	-20%	-5%	3%[59 µM]
O=c1[nH][nH]cc1C=Nc1cc(Cl)ccc1O	17%	33%	.	79µM*	14µM*	?
CCCCCC(=O)Nc1c(-c2cccs2)c(=O)c2ccccc2n1C	-1%	22%	.	-6%	36%	7%
CC(=O)c1cccc(OCc2cc(C(=O)N(C)CCC3CCOCC3)no2)c1	21%	35%	.	11%	-3%[57.1 µM]	45µM*
Nc1ccccc1O	.	2%	-20%	-19%	-23%	-2%[0.501 µM]
CC(=O)NCCC(=O)Nc1cc(S(=O)(=O)Nc2ccc(Cl)cc2)ccc1N1CCCC1	79µM*	-13%	.	?	-10%	22µM*
Cc1nccn1CC(O)COC1CCCCC1 (configuration not stated)	-6%	?	.	18µM*	32µM*	?
SMILES	Sfp inh	HP1b binding inh	L3MBTL1 block	JMJD2A Tudor	BAZ2B inh	G9a block
c1ccc2c(C3=NNC(=NC4CCCCC4)SC3)c[nH]c2c1	-10%	-17%	0%	?	?	?
O=C1CCc2cc(S(=O)(=O)Nc3ccc(F)c(Cl)c3)ccc2N1	.	.	.	1%	.	.
CS(=O)(=O)n1nc(-c2ccc(Cl)cc2)nc1N	4%	-9%	4%	-12%	-5%	.
CCCCCCNC(=O)N[C@H](C(=O)NCCC[C@H]1CN2C(=NC[C@H]2C)N1CCC(c1ccccc1)c1ccccc1)C(C)O (some centres not stated)	2.2µM*	.	.	.	20µM*	?
CN1CCN(C(=S)NC(=O)c2cccc(S(=O)(=O)N(C)C)c2)CC1	?	-9%	-4%	-26%	-31%	14µM*
Cc1ccc(C(=O)Nc2ccc(C(=O)N/N=C/c3ccncc3)cc2)cc1	-17%	.	?	.	?	32µM*
COc1ccc(-n2cnnc2SC(C)c2nc3sc(C)c(C)c3c(=O)[nH]2)cc1 (configuration not stated)	89µM*	.	1%	.	2%	?
O=C(CN1CCN(S(=O)(=O)c2ccccc2)CC1)Nc1cccc(C(F)(F)F)c1	9%	-10%	4%	79µM*	20%	20%[59 µM]
COc1cc(Cl)c(C)cc1NC(=O)CSc1nnc(-c2ccccn2)n1Cc1ccco1	?	41%	-2%	-22%	.	-7%[59 µM]
CCOc1cccc(CN2CCCC(N3CCN(c4cccc(Cl)c4)CC3)C2)c1O (configuration not stated)	6%	-14%	-8%	?	?	?
O=C1CCCN1CCCNCC(O)c1ccccc1 (configuration not stated)	-22%	?	.	1µM*	?	-2%
CC(C)c1ccc2occ(-c3nn[nH]n3)c(=O)c2c1	-15%	-3%	-4%	18µM*	56µM*	?
Cc1ccc(C)c(N(C(=O)c2snc(C(N)=O)c2N)C(C(=O)NCC2CCCO2)c2cccs2)c1 (configuration not stated)	2%	19%	4%	11µM*	-13%	12%
CCc1ccc(NC(=O)Cn2ccn(-c3ccc(OC)cc3)c(=O)c2=O)cc1	.	66%	.	4%	9%	-29%[59 µM]
CC(C)Nc1nc(NC(C)C)nc(N(C)C(N)=O)n1	28%	31%	0%	-6%	?	?
CCS(=O)(=O)N1CCN(c2cc3c(cc2[N+](=O)[O-])n(C)c(=O)n3C)CC1	6%	-22%	.	-31%	56µM*	?
